Cruzain inh noDet – inhibitors of Trypanosoma cruzi cruzain without detergent; P25779; purified cruzain, Z-FR-AMC fluorescence, no detergent; Potency, µM, usual class: inhibitors; hit rate 2.3% among 200,000; AID 1476; note: nearly all actives have a fitted effect of over 40% in size
Target sequence (P25779 123-467 limits assumed): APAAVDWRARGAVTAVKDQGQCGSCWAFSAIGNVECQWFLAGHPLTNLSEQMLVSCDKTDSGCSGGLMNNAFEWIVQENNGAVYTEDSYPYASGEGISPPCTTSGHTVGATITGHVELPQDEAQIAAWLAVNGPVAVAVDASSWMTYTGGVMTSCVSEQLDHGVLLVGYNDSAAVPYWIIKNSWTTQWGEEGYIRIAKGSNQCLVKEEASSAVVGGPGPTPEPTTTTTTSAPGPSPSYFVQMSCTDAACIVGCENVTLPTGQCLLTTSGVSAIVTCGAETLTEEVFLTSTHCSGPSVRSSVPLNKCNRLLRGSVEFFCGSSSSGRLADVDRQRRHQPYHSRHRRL
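Detergent-free condition (0.00005% Triton X-100) in acetate buffer pH 5.5 with DTT. 1.5 nM enzyme and compound were pre-mixed 15 min, then 2 uM Z-FR-AMC substrate added; reaction progress from fluorescence change between first and third reads (60 s).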
Cruzain inh Det – cruzain (T. cruzi) inhibition with detergent; P25779; purified cruzain, Z-FR-AMC fluorescence, 0.01% Triton; Potency, µM, hits mostly inhibitors; hit rate 0.43% among 200,000; AID 1478; note: nearly all actives have a fitted effect of over 40% in size
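Compounds were screened in titration against cruzain (1.5 nM) with 0.01% Triton X-100 to counter colloidal aggregation. Activity was the AMC fluorescence increase over 60 s after adding 2 uM Z-FR-AMC at pH 5.5.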
A number is an active result; n = inactive; u = inconclusive. Only some compounds are listed: those with a hit (about 2.6% of all), similar ones and a draw of the others. Calls come from the whole dose curve; as a rule, active = well fitted curve in the direction sought with a large enough effect; inconclusive = small, poorly fitted or top-dose-only effect, or another doubt; inactive = no such curve, though single readings can be large; an effect the other way counts as inactive or inconclusive.

SMILES | Cruzain inh noDet | Cruzain inh Det
CCc1ccc(Cn2nnc3c(=O)[nH]c(C4CCCN(C(=O)c5cccc(Cl)c5)C4)nc32)cc1 (stereo not drawn) | n | n
C=CCCC(=O)Nc1nc(C)c(-c2csc(Nc3ccc(Cl)cc3Cl)n2)s1 | u | n
CCN(CC)c1ccc(NC(=O)/C=C\c2ccccc2Cl)cc1 | 25µM | n
CCOC(=O)c1c(NC(=O)CSc2nnc3ccccn23)sc2c1CCC2 | n | n
COC(=O)c1ccc(-c2nc3ccc(C)cc3o2)cc1 | n | n
O=[N+]([O-])c1cc(-c2cnc3ccccc3n2)ccc1Oc1ccc(Br)cc1 | 25µM | n
Cc1c(Cc2ccccc2)sc(N)c1C(N)=O | u | n
O=C(NCCC1=CCCCC1)c1ccc2c(c1)N(Cc1cccc(Cl)c1)C(=O)c1ccccc1S2=O (stereo not drawn) | 13µM | n
CCCCCCC(=O)Nc1c(O)c2ccccc2[nH]c1=O | u | n
COc1cc(/C=N\Nc2ccc([N+](=O)[O-])cc2)ccc1OCC(=O)Nc1ccc(C)c(C)c1 | 4µM | n
CCOc1ccccc1CNC(=O)c1cc2oc3ccccc3c2n1CC | 32µM | n
CCCCSc1nc2c(cnn2-c2ccc(C)c(C)c2)c(=O)[nH]1 | 20µM | n
Cc1ccc(NC(=O)Cn2c(=O)n(Cc3ccc4c(c3)OCO4)c(=O)c3ccc(C(=O)NC4CCCCC4)cc32)cc1 | n | n
COc1ccc(Cl)cc1NC(=O)Cn1c(=O)n(CCC(=O)NCc2ccc3c(c2)OCO3)c(=O)c2ccccc21 | n | n
Cc1ccc(N2C(=O)[C@@H]3[C@H](C2=O)C2CCCN2[C@@H]3C(=O)c2ccccc2)cc1 (stereo partly drawn) | u | n
COc1ccc(-c2nc3nc(C)cc(Nc4cccc(C(F)(F)F)c4)n3n2)cc1 | 25µM | n
CCOC(=O)c1c(-c2ccccc2)oc2ccc(N(C(C)=O)S(=O)(=O)c3cc(C)ccc3C)cc12 | n | n
COc1ccc(Cl)cc1-c1nc(-c2ccc(Br)o2)no1 | 7.9µM | n
Cc1nn(CCC(=O)NC(C)C)c(=O)c2nn(-c3ccccc3)c(C)c12 | n | n
O=C(NCCc1ccccc1)c1cc2sccc2n1Cc1ccc(F)cc1 | n | n
COCCNc1ccc2cc(S(=O)(=O)N3CCCCC3)ccc2n1 | n | n
CC1c2nc3ccccc3n2C(CC(=O)NCc2ccccn2)C(=O)N1Cc1ccccc1 (stereo not drawn) | 13µM | n
COc1ccc2nc(SCC(=O)NC3CCCc4ccccc43)[nH]c2c1 (stereo not drawn) | n | 14.1µM
Cc1nc2cnc(Nc3ccccc3)nc2n(Cc2cccs2)c1=O | n | n
COc1cc(Cn2c(=O)sc3ccccc32)ccc1OCCC(C)C | n | n
SMILES | Cruzain inh noDet | Cruzain inh Det
C/C(=N\NC(=S)NC(C)C)c1ccc(Cl)s1 | n | n
O=C(CCC1N=C2c3ccccc3N=C(SCc3cccc(F)c3)N2C1=O)NCCc1ccccc1 (stereo not drawn) | u | n
Cc1ccc2c(c1)N(C(=O)c1ccco1)C(C)(C)c1ssc(=S)c1-2 | 32µM | n
CCCn1c(C)cc(C(=O)CSc2nc3ccccc3c(=O)n2Cc2ccco2)c1C | n | n
COc1ccc(NC(=O)CCS(=O)(=O)c2cc(Br)cc3c2N(C(C)=O)CC3)c(OC)c1 | n | n
CCOc1ccc(NC(=O)c2c(C)nn(-c3ccc(F)cc3)c2-n2cccc2)cc1 | n | n
CC(C)(C)c1ccc(/C=C/C(=O)c2ccc(NC3=NCCCS3)cc2)cc1 | 32µM | n
Cc1ccc(-c2nc3c(cnn3-c3ccccc3)c(=O)n2-c2ccc(Cl)cc2)cc1 | n | n
CC1CCN(c2ccccc2NC(=S)NC(=O)c2ccc(-c3cccc([N+](=O)[O-])c3)o2)CC1 | 7.9µM | n
C=CCCC(=O)Nc1nc(C)c(-c2csc(Nc3cc(OC)ccc3OC)n2)s1 | u | n
CCN1CCN(C(=O)c2ccc3c(c2)N(Cc2cccc(F)c2)C(=O)c2ccccc2S3)CC1 | n | n
CCOc1ccccc1CNC(=O)CCc1c(C)nn(-c2ccc(N3CCCC3)nn2)c1C | n | n
O=C(Cn1c(=O)n(Cc2ccc(C(=O)NCc3ccccc3Cl)cc2)c(=O)c2ccccc21)Nc1ccc(F)cc1 | 13µM | n
O=C(Nc1cc(-c2nc3ccccc3s2)ccc1Cl)c1ccc2c(c1)OCO2 | u | n
CCOc1ccc(NS(=O)(=O)c2ccc3c4c(cccc24)C(=O)N3)cc1 | n | n
Cc1ccc(C(=O)NCc2ccc3c(c2)OCO3)cc1S(=O)(=O)N1CCOCC1 | n | n
CCCCC[C@H](O)/C=C/C=C\C=C\C=C\[C@@H](O)[C@@H](O)CCCC(=O)O | n | n
COc1ccc(OC)c(CCNC(=O)CCc2cn(Cc3cc(C)ccc3C)c3ccccc23)c1 | n | n
